Rows were chosen to be rich in hits. Some 7.9% of all compounds tested hit in one or more screens of this group.
NOMO-1 viab: STK33 inhibitor candidate reducing NOMO-1 cell viability; NOMO-1 AML viability, CellTiter-Glo luminescence, 72 h; inhibition, % (test concentration not listed); AID 2330; actives 7.5% (n = 37,000); in the data active = inhibition above about 80%; inconclusive = no clear call, values can overlap the other calls
MITF inh: inhibitors of MITF; TRPM1 promoter luciferase, luminescence, 24 h; inhibition, % (test concentration not listed); actives 0.28% (n = 37,000); in the data active = inhibition above about 85%; inconclusive = no clear call, values can overlap the other calls; inactive = below about 68%;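 note: human melanocyte line stably carrying TRPM1 promoter luciferase reporter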
Shh pathway inh: Sonic Hedgehog pathway inhibition; inhibition, % (concentration not given with the values); actives 2.1% (n = 22,000); Shh-LIGHT2 Gli-luciferase reporter, 30 h;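 active = mean inhibition across valid replicates above about 65%, limit read from the data; inconclusive = mean under the limit, yet half or more replicates past it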;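 note: pathway switched on by Shh-conditioned medium diluted 1 in 25 in low serum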
Large screens that a line does not name were inactive; ! = not confirmed by another sample.

O=C1CN(C(=O)/C=C/c2ccccc2)C(c2ccccc2)c2cc(Br)ccc2N1 (stereo not given)	NOMO-1 viab 89 (no result: Shh pathway inh)
C[C@@H]1CN([C@H](C)CO)C(=O)c2cc(NC(=O)Nc3ccccc3)ccc2O[C@@H]1CN(C)Cc1ccncc1	none
C[C@H](CO)N1C[C@H](C)[C@H](CN(C)Cc2ccccc2)Oc2ccc(NS(=O)(=O)c3ccccc3)cc2CC1=O	none
CC(C)(C)c1ccc(S(=O)(=O)CCSc2nc3ccccc3o2)cc1	none (no result: Shh pathway inh)
C[C@H]1CN([C@@H](C)CO)C(=O)c2cccc(NC(=O)Nc3cccc4ccccc34)c2O[C@H]1CN(C)C(=O)Nc1ccc(F)cc1	NOMO-1 viab 87.2
COc1ccc(C(=O)COc2cccc(NC(=O)c3ccccc3C)c2)cc1	none (no result: Shh pathway inh)
Cc1ccc2cc3c(nc2c1)N(c1ccc(C(=O)NCc2ccco2)cc1)CC3	NOMO-1 viab 116
Clc1cccc(Nc2nnc(-c3ccccc3)c3ccccc23)c1	Shh pathway inh 94
COc1ccc(NC(=O)Nc2cccc3c2O[C@@H](CN(C)Cc2ccc(-c4ccccc4)cc2)[C@@H](C)CN([C@H](C)CO)C3=O)cc1	NOMO-1 viab 113
C[C@@H]1CCCCO[C@@H](CN(C)Cc2ccc3c(c2)OCO3)[C@@H](C)CN([C@H](C)CO)C(=O)c2cc(NC(=O)Nc3ccc(C(F)(F)F)cc3)ccc2O1	NOMO-1 viab 113 (no result: Shh pathway inh)
Oc1ccc(CCCc2ccc3c(c2)OCO3)c(O)c1	none
Cc1ccc(C)n1-c1ccc(C(=O)OCC(=O)c2ccc(Cl)cc2)cc1	NOMO-1 viab 121
Cc1cc(C(=O)CSc2nnc3ccccn23)c(C)n1-c1cc(Cl)ccc1Cl	none (no result: Shh pathway inh)
O/N=C1/C2CN3CCN(C2)CC1(Cc1ccccc1)C3	none
COc1cccc(-c2ccc(C#N)c(SCC(=O)Nc3ccccc3Br)n2)c1	none (no result: Shh pathway inh)
Cc1sc2nc(SCc3cc(=O)[nH][nH]3)nc(N)c2c1C	none (no result: Shh pathway inh)
C[C@H](CO)N1C[C@H](C)[C@@H](CN(C)Cc2ccncc2)Oc2c(NC(=O)CCCCCC(=O)Nc3ccccc3N)cccc2C1=O	none (no result: Shh pathway inh)
N#Cc1c(N)nc(Sc2ccc(Cl)cc2)c(C#N)c1-c1ccccc1	NOMO-1 viab 102
C[C@@H]1CN([C@@H](C)CO)C(=O)c2cc(NC(=O)Nc3ccccc3)ccc2O[C@H]1CN(C)Cc1ccc(Oc2ccccc2)cc1	NOMO-1 viab 112 (no result: Shh pathway inh)
CC(C)NC(=O)Nc1ccc2c(c1)C(=O)N([C@H](C)CO)C[C@H](C)[C@H](CN(C)S(=O)(=O)c1ccccc1)O2	none
Cc1ccnc(NC(c2cccc(Cl)c2)c2ccc3ccc(C)nc3c2O)c1 (stereo not given)	NOMO-1 viab 117.9 (no result: Shh pathway inh)
C[C@@H]1CN([C@H](C)CO)C(=O)c2cc(NC(=O)Nc3cccc4ccccc34)ccc2O[C@H]1CN(C)Cc1ccc(C(=O)Nc2ccccc2N)cc1	none (no result: Shh pathway inh)
C[C@H]1CN([C@@H](C)CO)C(=O)c2cc(NS(=O)(=O)c3ccc(F)cc3)ccc2O[C@@H]1CN(C)Cc1ccc(-c2ccccc2)cc1	NOMO-1 viab 100
O=c1c2ccccc2n(Cc2ccc(Cl)cc2)c(=O)n1Cc1ccc(Cl)cc1	none (no result: Shh pathway inh)
Cc1ccc2nc(S/C=C/C(=O)c3ccccc3)[nH]c2c1	NOMO-1 viab 122.8
C[C@@H]1CN([C@@H](C)CO)C(=O)c2cc(NC(=O)Nc3ccc(F)cc3)ccc2O[C@H]1CN(C)Cc1ccc(Oc2ccccc2)cc1	none (no result: Shh pathway inh)
Cc1nc2c(cnn2-c2ccccc2)c(=O)n1NC(=O)Nc1ccc(Cl)c(Cl)c1	Shh pathway inh inconclusive
C[C@H]1CN([C@@H](C)CO)C(=O)Cc2cc(NC(=O)Cc3cn(C)c4ccccc34)ccc2O[C@H]1CN(C)S(=O)(=O)c1ccc(F)cc1	none
CC1=CC(CC2(C)OC2COc2c3occc3cc3ccc(=O)oc23)OC1=O (stereo not given)	none
Cc1noc(C)c1NC(=O)N(C)C[C@@H]1Oc2ccc(NS(=O)(=O)c3cn(C)cn3)cc2CC(=O)N([C@@H](C)CO)C[C@@H]1C	none
Cc1cccc(OCC(=O)Nc2cccc(-c3nc4ccccc4[nH]3)c2)c1C	none (no result: Shh pathway inh)
C[C@@H]1CN([C@H](C)CO)C(=O)c2cccc(NC(=O)c3ccc(-c4nccs4)cc3)c2O[C@@H]1CN(C)CC1CCCCC1	none
Cc1ccc(S(=O)(=O)Nc2ccc3c(c2)CC(=O)N([C@H](C)CO)C[C@@H](C)[C@@H](CN(C)Cc2ccc(C(F)(F)F)cc2)O3)cc1	NOMO-1 viab 114
C[C@H]1CN([C@@H](C)CO)C(=O)c2cccc(NC(=O)Nc3ccc(C(F)(F)F)cc3)c2O[C@@H]1CN(C)C(=O)Nc1ccc2c(c1)OCO2	NOMO-1 viab 96
COc1ccc(S(=O)(=O)N(C)CC(=O)Nc2cccc(Cl)c2C)cc1C	none (no result: Shh pathway inh)
C[C@@H]1CN([C@H](C)CO)C(=O)c2cccc(NC(=O)Nc3ccc(C(F)(F)F)cc3)c2O[C@@H]1CN(C)C(=O)Nc1ccc2c(c1)OCO2	NOMO-1 viab 112
COC(=O)C1=C(C)NC(=O)CC1c1ccccc1C (stereo not given)	none
Cc1ccc(S(=O)(=O)Nc2cccc3c2O[C@H](CN(C)Cc2ccc(Cl)c(Cl)c2)[C@H](C)CN([C@H](C)CO)C3=O)cc1	none
C[C@@H]1CN([C@@H](C)CO)C(=O)c2cccc(NC(=O)NC3CCCCC3)c2O[C@@H]1CN(C)S(=O)(=O)c1ccc(Cl)cc1	none
C[C@@H]1CN([C@@H](C)CO)C(=O)c2cccc(NS(=O)(=O)c3ccc(F)cc3)c2O[C@@H]1CN(C)C(=O)Nc1cccc2ccccc12	none
COc1cccc(C(=O)Nc2cccc(OCC(=O)O)c2)c1	none (no result: Shh pathway inh)
COc1cc(C)c(S(=O)(=O)NCCc2c(C)[nH]c3ccccc23)cc1C	none (no result: Shh pathway inh)
COc1ccc(CCNC(=S)Nc2ccncc2)cc1OC	NOMO-1 viab 113 (no result: Shh pathway inh)
O=C(CSc1nc(-c2ccc(Cl)cc2)cc(C(F)(F)F)n1)c1cccc([N+](=O)[O-])c1	none (no result: Shh pathway inh)
Cc1cc(I)ccc1NC(=O)CN(c1c(C)cccc1C)S(C)(=O)=O	none (no result: Shh pathway inh)
COc1cc(NC(=O)C(C)Oc2cccc(Cl)c2)c(C(=O)O)cc1OC (stereo not given)	none (no result: Shh pathway inh)
CC(C)NC(=O)N(C)C[C@@H]1Oc2c(NC(=O)Nc3ccc(C(F)(F)F)cc3)cccc2C(=O)N([C@H](C)CO)C[C@@H]1C	NOMO-1 viab 117
C[C@@H]1CN([C@H](C)CO)C(=O)Cc2cc(NC(=O)Nc3ccc(C(F)(F)F)cc3)ccc2O[C@@H]1CN(C)S(=O)(=O)c1ccc(Cl)cc1	none
C[C@H](CO)N1C[C@H](C)[C@H](CN(C)Cc2ccc(C(=O)O)cc2)Oc2c(NC(=O)Nc3ccccc3)cccc2C1=O	none (no result: Shh pathway inh)
COc1cc2ncnc(Nc3cccc(Cl)c3)c2cc1OC	NOMO-1 viab 89.5!
COc1ccc(S(=O)(=O)N(C)C[C@@H]2Oc3ccc(NC(=O)Nc4ccc5c(c4)OCO5)cc3CC(=O)N([C@H](C)CO)C[C@@H]2C)cc1	NOMO-1 viab 114
CCn1c2ccccc2c2cc(NC(=O)CN(C)S(=O)(=O)c3ccc(Cl)cc3)ccc21	none (no result: Shh pathway inh)

Screens: PubChem BioAssay, Broad Institute
